Laboratory results taken from PubChem BioAssay.
Active and inactive are the calls of the source. The rule behind the calls is not given here.

test system: Aerobactin synthetase IucA (Klebsiella pneumoniae hvKP1); experiment: IucA enzyme inhibition, primary screen, biochemical, Spectrum library (AID 1346200); settings: malachite green pyrophosphate, A620, at 8 µM, active compounds read low;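 note: 100% = wells without compound and 0% = wells lacking enzyme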

SMILES	activity remaining
CC(=O)O[C@H]1C[C@@]2(C)[C@@H](C[C@@H](O)C3[C@]2(C)CC[C@H]2[C@H](C)[C@H](O)CC[C@]32C)/C1=C(/CCC=C(C)C)C(=O)O (some centres undefined)	110% (inactive)
CC(C)NCC(O)c1ccc2ccccc2c1 (centres undefined)	102% (inactive)
CC(=O)NCCCS(=O)(=O)O	103% (inactive)
CC1CC2C3CCC4=CC(=O)C=C[C@]4(C)[C@@]3(F)[C@@H](O)C[C@]2(C)[C@@]1(O)C(=O)CO (some centres undefined)	117% (inactive)
